Laboratory results reported in PubChem BioAssay (NCI).
Several values for one entry are separate records, joined by “and”; a condition that tells them apart may be missing. Identical values can stand only once. This is part of a sample that, as a whole, favours compounds with a hit. Of some 79,000 tested, about 15% had one in any assay. Unmarked numbers belong to inactive results. Activity calls are given as the source filed them. Cut-off read from the data, not from the text of the source: active = growth inhibition above about 70%; inactive = the rest.

How the values were obtained:
[1] = NCI Yeast Anticancer Drug Screen. Data for the rad50 strain (AID 155);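 note: 0% = growth of vehicle-only cultures of the same strain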; conditions: S. cerevisiae rad50 strain growth inhibition, active compounds read high
Method in brief: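 Compounds were tested on a yeast strain with an engineered DNA damage repair alteration; the reported value is growth inhibition normalised to vehicle treatment.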

[2] = NCI Yeast Anticancer Drug Screen. Data for the mec2-1 strain (AID 157); conditions: S. cerevisiae mec2-1 strain, active compounds read high
Method in brief: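 Each compound was tested on mec2-1 yeast, a strain altered in DNA damage repair or cell cycle control. Growth inhibition is reported relative to vehicle.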

[3] = NCI Yeast Anticancer Drug Screen. Data for the sgs1 mgt1 strain (AID 161);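 note: 0% = growth of cultures given vehicle only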; conditions: S. cerevisiae sgs1 mgt1 strain, active compounds read high
Method in brief: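 Inhibition of yeast growth, normalised to vehicle-treated controls, is reported for a strain bearing genetic alterations in DNA damage repair.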

[4] = NCI Yeast Anticancer Drug Screen. Data for the cln2 rad14 strain (AID 165);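 note: 0% = growth equal to vehicle treated cultures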; conditions: S. cerevisiae cln2 rad14 strain, active compounds read high
Method in brief: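 Test compounds were added to cln2 rad14 yeast cultures; inhibition of growth was then determined by comparison with vehicle treatment.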

[5] = NCI Yeast Anticancer Drug Screen. Data for the bub3 strain (AID 167); conditions: S. cerevisiae bub3 mutant strain, active compounds read high
Method in brief: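 Growth of a checkpoint-deficient yeast mutant is measured after compound exposure. Values represent inhibition relative to vehicle.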

[6] = NCI Yeast Anticancer Drug Screen. Data for the mlh1 rad18 strain (AID 175); conditions: S. cerevisiae mlh1 rad18 strain growth inhibition, active compounds read high
Method in brief: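 Inhibition values reflect reduced growth of mutant yeast versus vehicle-treated controls following compound exposure; the mutations affect DNA damage repair.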

[7] = at 5.0 µM (retest, dose inferred, filed as 0.5)
[8] = at 50.0 µM (retest, dose inferred, filed as 5.0)

For `CC(=O)[O-].CC(=O)[O-].O=C(N/N=C/c1cc(Cl)cc(Cl)c1[OH2+])c1ccncc1.[Mn+2]`, the growth inhibition [1, 7] was 24%, the growth inhibition [1, 8] was 96% (active) and the growth inhibition ([1]; at 50.0 µM) was 97.8% (active). For the same compound, the growth inhibition [2, 7] was 40%, the growth inhibition [2, 8] was 98% (active) and the growth inhibition ([2]; at 50.0 µM) was 97.2% (active). For the same compound, the growth inhibition [3, 7] was 40%, the growth inhibition [3, 8] was 92% (active) and the growth inhibition ([3]; at 50.0 µM) was 98% (active). For the same compound, the growth inhibition [4, 7] was 1%, the growth inhibition [4, 8] was 95% (active) and the growth inhibition ([4]; at 50.0 µM) was 97% (active). The growth inhibition [5, 7] was 11%, the growth inhibition [5, 8] was 96% (active) and the growth inhibition ([5]; at 50.0 µM) was 97.5% (active). The growth inhibition [6, 7] was 3%, the growth inhibition [6, 8] was 95% (active) and the growth inhibition ([6]; at 50.0 µM) was 98.2% (active).
For `Cc1cccc2cc3ccccc3cc12`, the growth inhibition [1, 7] was 29%, the growth inhibition [1, 8] was 99% (active) and the growth inhibition ([1]; at 50.0 µM) was 95.3% (active). For the same compound, the growth inhibition [2, 7] was 50%, the growth inhibition [2, 8] was 99% (active) and the growth inhibition ([2]; at 50.0 µM) was 97% (active). For the same compound, the growth inhibition [3, 7] was 43%, the growth inhibition [3, 8] was 99% (active) and the growth inhibition ([3]; at 50.0 µM) was 85.9% (active). The growth inhibition [4, 7] was 58%, the growth inhibition [4, 8] was 99% (active) and the growth inhibition ([4]; at 50.0 µM) was 91.1% (active). The growth inhibition [5, 7] was 68%, the growth inhibition [5, 8] was 99% (active) and the growth inhibition ([5]; at 50.0 µM) was 95.7% (active). The growth inhibition [6, 7] was 70% (active), the growth inhibition [6, 8] was 99% (active) and the growth inhibition ([6]; at 50.0 µM) was 96.9% (active).
With `CCOP(=O)(OCC)/C(C#N)=C/c1cccc(C)c1` the growth inhibition [1, 7] was 4%, the growth inhibition [1, 8] was 53% and the growth inhibition ([1]; at 50.0 µM) was 71.4% (active). The growth inhibition [2, 7] was -14%, the growth inhibition [2, 8] was 28% and the growth inhibition ([2]; at 50.0 µM) was 58.3%. The growth inhibition [3, 7] was -18%, the growth inhibition [3, 8] was 42% and the growth inhibition ([3]; at 50.0 µM) was 65.8%. It also gave a growth inhibition [4, 7] of -17%, a growth inhibition [4, 8] of 9% and a growth inhibition ([4]; at 50.0 µM) of 35%. It also gave a growth inhibition [5, 7] of -8%, a growth inhibition [5, 8] of 52% and a growth inhibition ([5]; at 50.0 µM) of 52.1%. For the same compound, the growth inhibition [6, 7] was -37%, the growth inhibition [6, 8] was 56% and the growth inhibition ([6]; at 50.0 µM) was 66.3%.
In the case of `COC(=O)C1=C(C)N2CCSC2(C)C(C(=O)OC)C1c1cccc(Cl)c1` (configuration not stated), the growth inhibition [1, 7] is reported as -21%, the growth inhibition [1, 8] is reported as 85% (active) and the growth inhibition ([1]; at 50.0 µM) is reported as 80.3% (active). For the same compound, the growth inhibition [2, 7] was 4%, the growth inhibition [2, 8] was 77% (active) and the growth inhibition ([2]; at 50.0 µM) was 79.5% (active). The growth inhibition [3, 7] was 0%, the growth inhibition [3, 8] was 84% (active) and the growth inhibition ([3]; at 50.0 µM) was 82.3% (active). It also gave a growth inhibition [4, 7] of 17%, a growth inhibition [4, 8] of 66% and a growth inhibition ([4]; at 50.0 µM) of 69.1%. The growth inhibition [5, 7] was 13%, the growth inhibition [5, 8] was 89% (active) and the growth inhibition ([5]; at 50.0 µM) was 81.5% (active). For the same compound, the growth inhibition [6, 7] was 6%, the growth inhibition [6, 8] was 90% (active) and the growth inhibition ([6]; at 50.0 µM) was 73.2% (active).
With `O=C(CBr)OCc1ccccc1` the growth inhibition [1, 7] was 96% (active) and 98% (active), the growth inhibition [1, 8] was 99% (active) and the growth inhibition ([1]; at 50.0 µM) was 99.5% (active). For the same compound, the growth inhibition [2, 7] was 98% (active) and 99% (active), the growth inhibition [2, 8] was 99% (active) and 100% (active) and the growth inhibition ([2]; at 50.0 µM) was 99.8% (active). For the same compound, the growth inhibition [3, 7] was 97% (active) and 100% (active), the growth inhibition [3, 8] was 99% (active) and 100% (active) and the growth inhibition ([3]; at 50.0 µM) was 99.7% (active). For the same compound, the growth inhibition [4, 7] was 84% (active) and 93% (active), the growth inhibition [4, 8] was 99% (active) and the growth inhibition ([4]; at 50.0 µM) was 99.4% (active). For the same compound, the growth inhibition [5, 7] was 97% (active) and 99% (active), the growth inhibition [5, 8] was 99% (active) and the growth inhibition ([5]; at 50.0 µM) was 99.4% (active). The growth inhibition [6, 7] was 99% (active), the growth inhibition [6, 8] was 99% (active) and the growth inhibition ([6]; at 50.0 µM) was 99.4% (active).
With `CC12CCC3C(CCC4CC(N5CCCCC5)=CCC43C)C1CCC2O` (configuration not stated) the growth inhibition [1, 7] was -3%, the growth inhibition [1, 8] was 98% (active) and the growth inhibition ([1]; at 50.0 µM) was 48.5%. For the same compound, the growth inhibition [2, 7] was -12%, the growth inhibition [2, 8] was 97% (active) and the growth inhibition ([2]; at 50.0 µM) was 89.4% (active). For the same compound, the growth inhibition [3, 7] was 5%, the growth inhibition [3, 8] was 99% (active) and the growth inhibition ([3]; at 50.0 µM) was 47.1%. For the same compound, the growth inhibition [4, 7] was 5%, the growth inhibition [4, 8] was 98% (active) and the growth inhibition ([4]; at 50.0 µM) was 73% (active). The growth inhibition [5, 7] was -8%, the growth inhibition [5, 8] was 98% (active) and the growth inhibition ([5]; at 50.0 µM) was 84.5% (active). The growth inhibition [6, 7] was -3%, the growth inhibition [6, 8] was 98% (active) and the growth inhibition ([6]; at 50.0 µM) was 98.5% (active).
For `COc1ccc2c(c1O)-c1cccc3c1[C@@H](C2)N(CCCl)CC3`, the growth inhibition [1, 7] was 30%, the growth inhibition [1, 8] was 90% (active) and the growth inhibition ([1]; at 50.0 µM) was 67.6%. The growth inhibition [2, 7] was 15%, the growth inhibition [2, 8] was 99% (active) and the growth inhibition ([2]; at 50.0 µM) was 70.8% (active). For the same compound, the growth inhibition [3, 7] was 28%, the growth inhibition [3, 8] was 95% (active) and the growth inhibition ([3]; at 50.0 µM) was 57.6%. The growth inhibition [4, 7] was 13%, the growth inhibition [4, 8] was 66% and the growth inhibition ([4]; at 50.0 µM) was 35.4%. For the same compound, the growth inhibition [5, 7] was 19%, the growth inhibition [5, 8] was 98% (active) and the growth inhibition ([5]; at 50.0 µM) was 44.4%. The growth inhibition [6, 7] was 52%, the growth inhibition [6, 8] was 98% (active) and the growth inhibition ([6]; at 50.0 µM) was 86.6% (active).
With `CC[C@@]1(O)C[C@H](OC2CC(N)C(O)C(C)O2)c2c(O)c3c(c(O)c2[C@H]1C(=O)OC)C(=O)c1cccc(O)c1C3=O` (some centres not stated) the growth inhibition [1, 7] was 63%, the growth inhibition [1, 8] was 99% (active) and the growth inhibition ([1]; at 50.0 µM) was 78.1% (active). For the same compound, the growth inhibition [2, 7] was 27%, the growth inhibition [2, 8] was 99% (active) and the growth inhibition ([2]; at 50.0 µM) was 87.5% (active). For the same compound, the growth inhibition [3, 7] was 48%, the growth inhibition [3, 8] was 99% (active) and the growth inhibition ([3]; at 50.0 µM) was 80.2% (active). For the same compound, the growth inhibition [4, 7] was 39%, the growth inhibition [4, 8] was 99% (active) and the growth inhibition ([4]; at 50.0 µM) was 67.3%. For the same compound, the growth inhibition [5, 7] was 52%, the growth inhibition [5, 8] was 99% (active) and the growth inhibition ([5]; at 50.0 µM) was 76.7% (active). The growth inhibition [6, 7] was 50%, the growth inhibition [6, 8] was 98% (active) and the growth inhibition ([6]; at 50.0 µM) was 80.2% (active).
For `CCNc1ncc2ccccc2c1-c1ccc(N2CCN(CCCl)CC2)cc1`, the growth inhibition [1, 7] was 15%, the growth inhibition [1, 8] was 93% (active) and the growth inhibition ([1]; at 50.0 µM) was 97.8% (active). For the same compound, the growth inhibition [2, 7] was 13%, the growth inhibition [2, 8] was 89% (active) and the growth inhibition ([2]; at 50.0 µM) was 74% (active). For the same compound, the growth inhibition [3, 7] was 11%, the growth inhibition [3, 8] was 97% (active) and the growth inhibition ([3]; at 50.0 µM) was 98.7% (active). For the same compound, the growth inhibition [4, 7] was 2%, the growth inhibition [4, 8] was 90% (active) and the growth inhibition ([4]; at 50.0 µM) was 93.5% (active). The growth inhibition [5, 7] was 13%, the growth inhibition [5, 8] was 95% (active) and the growth inhibition ([5]; at 50.0 µM) was 97.2% (active). The growth inhibition [6, 7] was 8%, the growth inhibition [6, 8] was 97% (active) and the growth inhibition ([6]; at 50.0 µM) was 98% (active).
